Assay outcomes (PubChem BioAssay)
The list is not random: actives were taken first. Their share in the collection is about 4.5%.
Mdm2-MdmX inh: human Mdm2/MdmX binding inhibition; O15151+Q00987; SaOS-2 split-luciferase Mdm2/MdmX complementation, luminescence; inhibition, % at 8 µM; 330,000 compounds, 3% hits; AID 485346;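 active means inhibition of at least 50% at 8 µM in the primary screen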
Beta apoptosis: beta cell apoptosis inhibition | INS-1E cytokine-induced death, ATP luminescence, 48 h; percent of positive-control rescue, neutral wells zero | protection from apoptosis, % (concentration not given with the values) | 300,000 compounds, 0.8% hits | AID 435005;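 active means Every replicate reaches about 75%, or at least half do and their mean reaches it too, limit read from the data; inconclusive means At least half of replicates reach the limit but their mean does not; inactive means Under half of replicates reach the limit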;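 further: 0% = cytokine-treated negative control wells and 100% = positive control rescue; higher means more ATP so stronger rescue from cytokine killing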
CSC inhib: blocks cancer stem cells; cancer stem cell-like cells viability, luminescence; inhibition, % at 7.5 µM; 300,000 compounds, 1.1% hits; AID 2717; in the data active means inhibition above about 75%; inconclusive means no clear call, values can overlap the other calls; tested in HMLE shEcad cells
Jurkat NFkB inh: lowers PMA/ionomycin-induced NF-kB signal in Jurkat cells. PMA/ionomycin-induced NF-kB luciferase reporter, luminescence. 330,000 compounds, 0.53% hits. AID 435003. inhibition, % at 4 µM; in the data active means inhibition above about 50%
Gli-Sufu antag: antagonists of Gli-Sufu signaling; Sufu-KO-LIGHT fibroblasts, Gli luciferase reporter luminescence; inhibition, % at 5 µM; 340,000 compounds, 0.74% hits;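 active means inhibition above about 55%, limit read from the data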;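 further: 0% = DMSO-treated cells and 100% = wells with medium but no cells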
697 NFkB inh: lowers PMA/ionomycin-induced NF-kB signal in 697 B cells; 697 B-cell NF-kB luciferase reporter, 16 h; inhibition, % at 4 µM; 330,000 compounds, 0.33% hits; AID 435022; in the data active means inhibition above about 35%
Mdm2 MdmX conf: confirmation of human Mdm2/MdmX interaction inhibitors; 10,000 compounds, 55% hits; inhibition, % at 8 µM; Mdm2-MdmX binding, luminescent assay; AID 489028; shares compounds with Mdm2-MdmX inh; in the data active means inhibition above about 40%
Full FLuc ctr: counter-screen for Mdm2/MdmX inhibitors: full-length luciferase; 6,200 compounds, 77% hits; inhibition, % at 8 µM; SaOS-2 full-length luciferase counterscreen, luminescence; shares compounds with Mdm2-MdmX inh;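 active means mean inhibition at 8 µM reaching about 37%, which flags the compound as non-specific, limit read from the data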;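 further: p53-null SaOS-2 cells with luciferase driven by a doxycycline-inducible promoter; compound on cells about two nights before reading with doxycycline added after day one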
Active calls of the source: *; ? = inconclusive; . = no result shown.

SMILES	Mdm2-MdmX inh	Beta apoptosis	CSC inhib	Jurkat NFkB inh	Gli-Sufu antag	697 NFkB inh	Mdm2 MdmX conf	others
Cc1ccc2c(c1)CCCN2CC(=O)N(C)c1c(N)n(Cc2ccccc2)c(=O)[nH]c1=O	15	2	.	-12	-8	10	.
Cc1cccc(C)c1NC(=O)NC1(C(=O)N2CCOCC2)CCCCC1	-19	-1	-16	2	6	-3	.
CN(Cc1ccccc1)C(=O)COC(=O)CCC(=O)c1ccc(F)cc1	-5	-1	7	-5	5	-9	.
N#C/C(=N\Nc1ccc(F)cc1)C(=O)C1CC1	17	6	39	-8	2	-17	.
Cn1c(CN2CCN(c3ccc(Cl)cc3)CC2)nc2ccccc21	11	-19	-3	3	0	16	.
CC(=O)c1cccc(NC(=O)N2C3CCCC2CC(NC(=O)C2CC2)C3)c1 (stereo not drawn)	-2	1	7	3	2	3	.
O=C1C=C(c2cc(C(F)(F)F)cc(C(F)(F)F)c2)C[C@@H](c2ccc(Cl)cc2)C1	5	12	37	-2	28	1	.
Cc1cccc(OCC(O)Cn2c(=N)n(CCN3CCCCC3)c3ccccc32)c1 (stereo not drawn)	53*	17	11	2	23	-13	46*	Full FLuc ctr=61*
O=C(C(=O)N1CCN(Cc2ccc3c(c2)OCO3)CC1)c1c[nH]c2ccccc12	15	0	-1	13	-3	8	.
Cc1ccc(NC(=O)Cn2nnc(C(=O)NCc3cccs3)c2N)c(C)c1	69*	.	-13	1	-13	-25	23
COc1ccccc1N(CC(=O)NCc1ccccc1)C(=O)CCC(=O)Nc1nccs1	15	0	-11	-5	6	14	.
Cn1c(/C=C/c2ccccc2)nc2ccccc2c1=O	-25	9	10	-56	24	-44	.
Oc1cccc(Nc2nc(N3CCOCC3)nc(N3CCOCC3)n2)c1	56*	-5	-10	-12	20	32	43*	Full FLuc ctr=74*
CCN1CCN(Cc2ccc(NC(=O)c3cc(NC(=O)c4cc(C)on4)cc(OC)c3)cc2C(F)(F)F)CC1	91*	2	-1	25	37	8	40	Full FLuc ctr=46*
Cc1ccc(-n2nc3c(N4CCC(C(=O)NCc5cccc(F)c5)CC4)nnc(C)c3c2C)cc1	44	13	0	44	27	-6	.
Oc1ccc(/C=N/Nc2nccnc2Cl)c(O)c1	57*	75*	95*	48	45	-37	73*	Full FLuc ctr=39*
CCOc1ccc(Nc2cc3n(c(=O)n2)CCc2cc(OC)c(OC)cc2-3)cc1	51*	14	-4	-5	26	6	6
Cn1c(N2CCCCC2)nc2c1c(=O)[nH]c(=O)n2C	-5	3	-14	-4	4	14	.
CC(C)[C@H](NC(=O)N1CC(=O)Nc2ccccc21)C(=O)Nc1nccs1	11	-1	-21	11	-15	-9	.
O=C1C=C(c2cccc(Cl)c2)C[C@@H](c2ccc3c(c2)OCO3)C1	3	0	34	15	-4	16	.
O=c1cc(-c2ccccc2)[nH]n1-c1ccc([N+](=O)[O-])cc1	55*	40	138*	-2	-19	-18	6
COc1ccc(/C=C2/SC(=S)N(CCCC(=O)N3CCN(C)CC3)C2=O)cc1	55*	5	3	12	7	18	34	Full FLuc ctr=32
O=C(NC1CC1)c1cccc2c1C(=O)c1ccc(N3CCC(Cc4ccccc4)CC3)cc1S2(=O)=O	17	3	27	10	22	-63	.
O=C(COc1ccccc1Cl)Nc1ccc2[nH]c(=O)[nH]c2c1	16	.	.	-6	-5	-9	.
O=C(CCl)N(C1CCCC1)C1CCS(=O)(=O)C1 (stereo not drawn)	87*	-10	-2	2	-9	13	72*	Full FLuc ctr=55*
SMILES	Mdm2-MdmX inh	Beta apoptosis	CSC inhib	Jurkat NFkB inh	Gli-Sufu antag	697 NFkB inh	Mdm2 MdmX conf	others
CCN(CC)CCNC(=O)CCc1c(C)nc2c(c(C)nn2-c2ccc(C)c(C)c2)c1C	58*	13	9	-19	25	6	44*	Full FLuc ctr=48*
O=Nc1c(O)n(Cc2c(Cl)cccc2Cl)c2ccccc12	52*	-10	-6	22	-18	-27	33
COc1ccccc1N=Nc1ccc(O)c2ncccc12	68*	20	27	-47	-2	-58	38	Full FLuc ctr=92*
COc1ccccc1N=Nc1[nH]c2ccc(C)cc2c1O	8	-2	44	-19	-21	-10	.
Oc1cc(OCc2ccccc2)ccc1-c1[nH]ncc1-c1ccccc1	15	5	47	2	0	3	.
COc1cccc(-c2sc3ccc(OC)cc3c2-c2ccc(OCCN(C)C)cc2)c1	99*	3	104*	-3	12	8	30
CC(=O)Nc1ccc(Nc2c([N+](=O)[O-])c(=O)n(-c3ccccc3)c3ccccc23)cc1	61*	-1	6	12	19	7	13
Cc1ccc(C(=O)Nc2nc(-c3ccccn3)cs2)s1	58*	95*	43	0	3	-83	76*	Full FLuc ctr=35
Cc1ccc(C)c(Nc2c([N+](=O)[O-])c(=O)oc3ccccc23)c1	47	9	29	2	2	-1	.
Cc1cccc(NC(=O)c2nc[nH]c2C(=O)N[C@@H](Cc2ccccc2)C(=O)OC(C)(C)C)c1	64*	13	-19	-1	-2	-23	26
COc1ccc(-n2cc(CNC3CCN(C)CC3)c(-c3cccc(F)c3)n2)cc1	66*	1	14	-15	-26	13	57*	Full FLuc ctr=41*
Cc1ccc2c(c1)c(N=O)c(O)n2Cc1ccc(Cl)cc1	60*	43	104*	21	-22	9	36
Cc1ccc(-c2oc3ccccc3c(=O)c2O)cc1	84*	20	28	-36	-5	1	51*	Full FLuc ctr=25
Cc1ccc2oc(=O)c3cnn(CC(=O)Nc4cc(-c5cccc(F)c5)no4)c3c2c1	74*	-5	22	7	8	2	10
Cc1ccc(-c2csc3ncn(C(C)C(=O)O)c(=O)c23)cc1 (stereo not drawn)	-1	-5	1	-1	-3	14	.
